# Laboratory results taken from PubChem BioAssay.
# Activity calls are given as the source filed them.
# Key:
# Albumin (Bos taurus) = Albumin (Bos taurus) (UniProt P02769); assay: compounds binding labelled BSA control protein – biochemical, small-molecule microarray, Alexa647 label, 635/667 nm fluorescence, artefact control for SMM control protein annotation, profiling panel (AID 1118); conditions: BSA-A647 binding, fluorescence 635 nm, higher = more signal;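 further: score merges 667 nm emission intensity and signal-to-noise per printed compound spot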
# Chain of Albumin (Bos taurus) (P02769 whole entry, looked up): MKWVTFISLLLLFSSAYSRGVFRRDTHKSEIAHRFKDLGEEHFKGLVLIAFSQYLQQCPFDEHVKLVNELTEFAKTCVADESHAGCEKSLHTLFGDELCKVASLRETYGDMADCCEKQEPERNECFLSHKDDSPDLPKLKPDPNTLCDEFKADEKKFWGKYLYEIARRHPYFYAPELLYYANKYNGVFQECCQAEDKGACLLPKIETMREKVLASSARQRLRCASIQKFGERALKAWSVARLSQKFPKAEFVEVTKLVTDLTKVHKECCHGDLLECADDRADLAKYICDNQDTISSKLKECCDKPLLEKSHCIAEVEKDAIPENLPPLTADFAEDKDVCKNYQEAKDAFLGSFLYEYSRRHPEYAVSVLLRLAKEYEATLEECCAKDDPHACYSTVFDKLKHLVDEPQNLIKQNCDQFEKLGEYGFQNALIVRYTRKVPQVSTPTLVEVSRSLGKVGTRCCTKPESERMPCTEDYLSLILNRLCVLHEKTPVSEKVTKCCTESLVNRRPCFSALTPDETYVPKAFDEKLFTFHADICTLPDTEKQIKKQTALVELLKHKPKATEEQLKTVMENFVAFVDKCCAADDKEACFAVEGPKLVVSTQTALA
# [1] = probe aXIP binding to arrayed compounds – biochemical, NeuroSMM set, 635/667 nm fluorescence, primary screen (AID 1119); conditions: small-molecule microarray, higher = more signal, called active from +8 up or from −8 down;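 further: probe is the protein aXip251-270 applied at 1 µg/mL to compound-printed slides; binding of probe to printed compounds measured as 667 nm fluorescence plus signal to noise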
# [2] = probe aNOTCH3 binding on compound microarray – biochemical, small-molecule microarray, 635/667 nm fluorescence, primary screen (AID 1120); conditions: higher = more signal;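 further: probe is a biotin-tagged antibody raised against NOTCH3 rather than NOTCH3 protein; score merges spot fluorescence near 667 nm with spot signal to noise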
# [3] = probe aNOTCH2 binding on compound microarray – biochemical, small-molecule microarray, 635/667 nm fluorescence, primary screen (AID 1121); conditions: higher = more signal;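 further: score merges feature fluorescence read at 667 nm with its signal to noise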
# [4] = target: Carbonic anhydrase 2 (Homo sapiens) (UniProt P00918); assay: compounds binding carbonic anhydrase 2 – biochemical, small-molecule microarray, Alexa647-labelled CAII, profiling panel (AID 1122); conditions: CAII-A647 binding fluorescence, higher = more signal
# [5] = COS7 lysate on small-molecule microarray, probe aHis, 635 nm (AID 1123); conditions: COS7 cell lysate, fluorescence, higher = more signal;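 further: z-score combines 667nm fluorescence intensity with signal-to-noise per printed compound spot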
# [6] = probe aLAP1 signal on lysate-treated microarray – cell lysate, small-molecule microarray, COS7 lysate, primary screen (AID 1124); conditions: probe aLAP1, fluorescence, higher = more signal;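 further: lysate comes from COS7 cells expressing LAP1 and is applied at 0.3 µg/mL; score merges spot fluorescence near 667 nm with signal-to-noise over triplicate slides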
# Sam68 (KHDRBS1) = assay: compounds binding KHDRBS1 protein – biochemical, small-molecule microarray, 635 nm fluorescence, primary screen (AID 1125); conditions: higher = more signal;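 further: score merges 667 nm channel intensity with signal to noise over triplicate slides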
# [7] = system: Chordin-like protein 2 (CHRDL2); assay: compounds binding chordin-like 2 – biochemical, small-molecule microarray, 635 nm fluorescence, primary screen (AID 1126); conditions: fluorescence 635 nm, higher = more signal;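 further: printed compound slides probed with Chrdl2 protein at 4 µg/mL for 1 h at 4 C; score merges 667 nm emission intensity with signal to noise over three replicate slides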
# [8] = target: Concanavalin-A (Canavalia ensiformis) (UniProt P02866); assay: compounds binding concanavalin A lectin – biochemical, small-molecule microarray, Alexa647 label, 635 nm, artefact control for SMM control protein annotation, primary screen (AID 1127); conditions: ConA-A647 binding fluorescence, higher = more signal;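 further: z combines 667 nm emission intensity with signal-to-noise across three replicate slides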
# Chain of Concanavalin-A (Canavalia ensiformis) (P02866 whole entry, looked up): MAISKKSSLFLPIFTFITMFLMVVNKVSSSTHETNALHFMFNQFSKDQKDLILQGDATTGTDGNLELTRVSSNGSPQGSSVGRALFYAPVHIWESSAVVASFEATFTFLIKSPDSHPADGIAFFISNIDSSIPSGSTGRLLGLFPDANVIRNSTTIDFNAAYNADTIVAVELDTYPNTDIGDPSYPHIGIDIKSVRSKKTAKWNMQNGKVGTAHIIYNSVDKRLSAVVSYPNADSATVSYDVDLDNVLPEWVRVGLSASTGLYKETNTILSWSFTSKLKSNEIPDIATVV
# [9] = compounds binding Alexa647 anti-His antibody – biochemical, small-molecule microarray, 635 nm fluorescence, artefact control for SMM control protein annotation, primary screen (AID 1128); conditions: higher = more signal;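 further: score merges feature fluorescence with signal-to-noise for each printed compound spot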
# [10] = system: Human papillomavirus type 1a E7 protein (residues 1-88); assay: HPV1a E7 small-molecule binders, primary screen, biochemical, small-molecule microarray, residues 1-88, 635 nm (AID 1129); conditions: small-molecule microarray binding, fluorescence 635 nm; higher = more signal
# [11] = target: Focal adhesion kinase 1 (Homo sapiens) (UniProt Q05397); assay: PTK2 protein binding on printed compound slides – biochemical, small-molecule microarray, 635/667 nm fluorescence, BSA, DTT, primary screen (AID 1130); conditions: 635 nm fluorescence, higher = more signal;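 further: composite of spot emission at 667 nm and signal to noise over triplicate slides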
# Chain of Focal adhesion kinase 1 (Homo sapiens) (Q05397 whole entry, looked up): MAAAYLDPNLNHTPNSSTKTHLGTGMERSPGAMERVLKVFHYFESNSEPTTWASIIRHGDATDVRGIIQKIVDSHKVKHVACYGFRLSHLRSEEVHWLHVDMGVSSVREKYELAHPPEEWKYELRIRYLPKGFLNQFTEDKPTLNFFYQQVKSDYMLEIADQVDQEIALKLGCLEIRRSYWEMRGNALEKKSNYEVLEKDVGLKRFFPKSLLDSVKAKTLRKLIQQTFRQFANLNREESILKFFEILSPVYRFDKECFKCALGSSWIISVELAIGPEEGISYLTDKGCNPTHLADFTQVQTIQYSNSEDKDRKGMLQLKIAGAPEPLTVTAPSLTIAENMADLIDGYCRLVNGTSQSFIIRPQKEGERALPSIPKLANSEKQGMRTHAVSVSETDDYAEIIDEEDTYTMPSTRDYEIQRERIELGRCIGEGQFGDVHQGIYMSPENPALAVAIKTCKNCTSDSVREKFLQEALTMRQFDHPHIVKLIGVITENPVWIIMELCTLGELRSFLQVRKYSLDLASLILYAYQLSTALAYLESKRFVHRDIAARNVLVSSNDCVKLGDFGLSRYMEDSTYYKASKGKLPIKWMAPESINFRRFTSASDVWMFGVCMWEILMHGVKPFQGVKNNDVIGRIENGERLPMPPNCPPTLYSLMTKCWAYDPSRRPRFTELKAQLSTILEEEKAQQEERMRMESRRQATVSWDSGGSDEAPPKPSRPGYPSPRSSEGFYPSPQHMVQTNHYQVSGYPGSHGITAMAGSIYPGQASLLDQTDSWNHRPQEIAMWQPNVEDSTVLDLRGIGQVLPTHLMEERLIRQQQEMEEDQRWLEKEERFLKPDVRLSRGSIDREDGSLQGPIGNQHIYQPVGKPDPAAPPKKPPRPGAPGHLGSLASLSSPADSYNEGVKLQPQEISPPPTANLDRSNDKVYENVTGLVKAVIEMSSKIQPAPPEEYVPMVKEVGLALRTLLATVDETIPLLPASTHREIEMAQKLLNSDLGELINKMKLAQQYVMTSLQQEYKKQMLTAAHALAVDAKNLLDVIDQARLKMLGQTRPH
# [12] = system: Fibrinogen (Alexa647-labelled); assay: Alexa647-fibrinogen binding to printed small molecules – biochemical, small-molecule microarray, 635/667 nm fluorescence, artefact control for SMM control-protein annotation, profiling panel (AID 1131); conditions: fibrinogen-A647 binding fluorescence, higher = more signal;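 further: z-score merges 667 nm fluorescence with per-spot signal-to-noise over triplicate slides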
# [13] = target: Follistatin (Homo sapiens) (UniProt P19883); assay: FST protein binding to printed compounds – biochemical, small-molecule microarray, 635/667 nm fluorescence, primary screen (AID 1132); conditions: 635 nm fluorescence, higher = more signal
# Chain of Follistatin (Homo sapiens) (P19883 whole entry, looked up): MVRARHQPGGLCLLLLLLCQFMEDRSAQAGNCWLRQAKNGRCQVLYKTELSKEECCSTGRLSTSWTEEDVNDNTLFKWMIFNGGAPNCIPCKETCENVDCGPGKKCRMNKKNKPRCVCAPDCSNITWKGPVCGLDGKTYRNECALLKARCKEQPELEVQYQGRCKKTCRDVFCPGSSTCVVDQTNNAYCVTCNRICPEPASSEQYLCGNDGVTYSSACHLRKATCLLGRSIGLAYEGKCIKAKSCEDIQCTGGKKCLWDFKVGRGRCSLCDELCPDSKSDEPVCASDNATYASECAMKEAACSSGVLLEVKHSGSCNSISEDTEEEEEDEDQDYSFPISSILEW
# [14] = target: Fibroblast growth factor 2 (Homo sapiens) (UniProt P09038); assay: basic fibroblast growth factor binding to printed compounds – biochemical, small-molecule microarray, 635/667 nm fluorescence, primary screen (AID 1133); conditions: FGF2, fluorescence 635/667, higher = more signal
# Chain of Fibroblast growth factor 2 (Homo sapiens) (P09038 whole entry, looked up): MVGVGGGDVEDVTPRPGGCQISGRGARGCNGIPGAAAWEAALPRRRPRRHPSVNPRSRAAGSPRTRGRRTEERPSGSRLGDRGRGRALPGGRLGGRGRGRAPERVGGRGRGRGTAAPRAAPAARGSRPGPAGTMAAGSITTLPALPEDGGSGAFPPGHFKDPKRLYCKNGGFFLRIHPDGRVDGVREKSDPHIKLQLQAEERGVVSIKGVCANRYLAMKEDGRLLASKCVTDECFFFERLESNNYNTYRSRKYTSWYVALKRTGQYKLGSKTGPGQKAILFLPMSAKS
# [15] = JC-1 mitochondrial potential readout, lung cancer cells – cell-based, A549, JC-1 fluorescence, basal, 24 h, 100 nL, profiling panel (AID 1138); conditions: higher = more signal;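 further: A549 lung adenocarcinoma cells under basal conditions with no added stimulus; test concentration not given here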
# Lefty1 = Lefty1 protein binding to printed compounds – biochemical, small-molecule microarray, 635/667 nm fluorescence, primary screen (AID 1139); conditions: fluorescence 635/667, higher = more signal
# [16] = system: wheat germ agglutinin (Triticum aestivum), Alexa647-labelled; assay: Alexa647-WGA lectin binding to printed small molecules – biochemical, small-molecule microarray, 635/667 nm fluorescence, artefact control for SMM control-protein annotation, profiling panel (AID 1140); conditions: WGA-A647 binding, 635 nm fluorescence, higher = more signal;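 further: score merges 667 nm feature emission with signal to noise over triplicate slides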
# [17] = target: Luciferin 4-monooxygenase (Photinus pyralis) (UniProt P08659); assay: inhibition of purified Photinus pyralis luciferase – biochemical, luminescence, purified enzyme, 2006 set, primary screen (AID 1141); conditions: purified firefly luciferase, SteadyGlo luminescence, 30 min; higher = more signal, called active from +8 up or from −8 down;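 further: cell-free assay with purified firefly luciferase at 100 ng per well in PBS; test concentration not given here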
# Chain of Luciferin 4-monooxygenase (Photinus pyralis) (P08659 whole entry, looked up): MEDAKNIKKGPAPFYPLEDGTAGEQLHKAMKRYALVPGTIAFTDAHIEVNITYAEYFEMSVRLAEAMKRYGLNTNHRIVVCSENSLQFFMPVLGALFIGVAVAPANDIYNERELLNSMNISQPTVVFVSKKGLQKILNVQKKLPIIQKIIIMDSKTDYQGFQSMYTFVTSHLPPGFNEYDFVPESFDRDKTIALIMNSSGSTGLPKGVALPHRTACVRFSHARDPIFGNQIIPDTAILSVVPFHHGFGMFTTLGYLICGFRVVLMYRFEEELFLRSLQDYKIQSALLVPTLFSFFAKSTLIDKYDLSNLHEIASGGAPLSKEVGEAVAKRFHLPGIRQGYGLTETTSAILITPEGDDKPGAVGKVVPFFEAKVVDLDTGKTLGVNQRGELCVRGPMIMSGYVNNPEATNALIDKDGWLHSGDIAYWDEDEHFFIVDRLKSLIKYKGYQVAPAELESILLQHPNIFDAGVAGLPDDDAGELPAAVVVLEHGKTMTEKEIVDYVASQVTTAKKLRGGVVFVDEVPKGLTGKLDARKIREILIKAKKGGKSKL
Structure (SMILES),composite z-score (Albumin (Bos taurus)),composite Z-score [1],composite z-score [2],composite z-score [3],composite z-score [4],composite z-score [5],composite z-score [6],composite z-score (Sam68 (KHDRBS1)),composite z-score [7],composite z-score [8],composite z-score [9],composite z-score [10],composite z-score [11],composite z-score [12],composite z-score [13],composite z-score [14],z-score [15],composite z-score (Lefty1),composite z-score [16],z-score [17]
O=C1c2ccccc2[C@@]2(Cc3ccccc3N(C3CC3)C2=O)[C@H](c2ccc(CO)cc2)N1C1CCCCC1,0.804,-0.481 (inactive),-0.125,-0.0804,0.269,0.154,0.586,-0.728,-0.431,-1.02,-1.14,-0.729,-0.375,-0.624,-0.667,-0.329,0.306,-0.825,0.637,0.429 (inactive)
CC(C)OC(=O)CC(=O)CC(O)c1cccc(C#N)c1 (stereo not given),0.586,0.586 (inactive),0.178,-0.022,0.522,1.03,0.0279,1.35,-0.591,1.13,0.797,0.828,0.763,0.974,0.102,-0.51,0.67,-0.0714,0.841,1.2 (inactive)
C=CCOC(=O)[C@@H]1[C@H]2C(=O)O[C@H](c3ccccc3)[C@H](c3ccccc3)N2[C@H](c2ccc(OCCOC(=O)[C@H]3C[C@H]4C(=O)N[C@@H](CCCC[N+](C)(C)C)C(=O)N4[C@H]3c3ccc(O)cc3)cc2)[C@@]12C(=O)Nc1ccc(I)cc12,-0.914,4.1 (inactive),0.147,-0.0843,0.534,2.74,0.577,1.3,1.16,1.19,2.62,1.2,0.831,0.542,1.4,1.62,-1.93,1.63,0.756,0.205 (inactive)
COc1ccc([Si](C)(C)[C@@H]2[C@@H](CC(=O)N3CCC[C@H]3CO)O[C@]3(C(=O)N(Cc4ccc(N5C(=O)c6cccc7cccc5c67)cc4)c4ccccc43)[C@H]2C)cc1,-0.647,0.296 (inactive),0.0996,-0.148,0.447,1.77,0.323,1.29,1.3,0.892,1.96,1.2,0.566,0.759,1.1,1.54,-0.438,1.2,0.719,0.508 (inactive)
C=C(CCCC)/C(=C/C[C@@H](OC(=O)c1ccncc1)c1cccc(OCCO)c1)c1cnc2ccccc2c1,0.413,0.815 (inactive),0.272,-0.0495,0.893,1.04,0.327,1.16,1.54,1.1,0.65,0.539,0.0663,0.832,1.5,1.74,1.14,1.6,0.871,-1.63 (inactive)
CCOC(=O)C[C@H]1[C@H](OC(=O)Cc2ccc3c(c2)OCO3)[C@@H](NC(=O)Cc2ccc(OC)cc2)c2cc(OCCCO)ccc2N1C(=O)c1ccccc1,0.793,-0.0539 (inactive),-0.141,-0.0502,0.461,0.682,-0.0207,1.01,-0.353,0.277,0.0506,0.814,0.668,0.511,0.41,0.251,1.57,0.389,0.956,-0.566 (inactive)
CCOC(=O)C1=CC[C@@H](c2ccccc2)N(S(=O)(=O)c2ccc(C)cc2)C1,0.425,-0.0056 (inactive),0.283,-0.0176,0.38,0.522,0.786,0.143,0.565,-0.264,-0.416,0.968,0.478,-0.364,0.736,-0.103,0.747,-0.34,0.564,0.731 (inactive)
CN1C(=O)C2C(C1=O)C1C=C(c3ccc(CO)cc3)C2C(c2cccs2)N1Cc1cccc(OC(F)(F)F)c1 (stereo not given),0.866,-0.228 (inactive),0.0824,-0.152,0.47,1.98,0.37,1.28,0.0434,1.08,1.87,1.25,0.726,1.02,0.942,0.384,0.38,0.733,0.661,0.117 (inactive)
Cc1ccc(S[C@]2(C(=O)NC3CC3)CC(=O)N(Cc3ccccc3Cl)[C@@H]2c2ccc(CO)cc2I)cc1,0.257,0.331 (inactive),-0.0967,-0.0419,0.68,2.52,0.944,1.13,0.506,0.904,2.99,1.05,1.31,0.811,1.45,1.67,0.677,0.101,0.277,0.352 (inactive)
